Holding throughout (assay): Cytotoxic Profiling of Annotated Libraries Using Quantitative High-Throughput Screening (AID 1296008); further: nearly all actives have a fitted effect of over 60% in size
What all share (conditions): Five cell lines viability, CellTiter-Glo ATP luminescence, 48-72 h; max response: stronger effect = lower value

For experiment [1], the system named is CRL-7250. In outline:
(§1)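 Cells exposed to compounds for 48 or 72 hr at 37 degrees Celsius. Viability read as ATP-coupled luminescence with CellTiter-Glo after 10 min at room temperature.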

The subject of experiment [2] is HEK293. In outline:
as §1

Experiment [3] relates to HaCat. In outline: as §1
The subject of experiment [4] is KB-3-1. In outline: as §1
In experiment [5] the test system is NIH3T3. In a few lines: as §1

Inconclusive results are not listed. A number with no mark means an inactive call. Activity calls are given as the source filed them. The call rests on the fitted dose curve; in most records, active means well fitted inhibition curve with a large enough effect; inconclusive means small, poorly fitted or top-dose-only effect; inactive means flat fitted curve, though single readings scatter.

We go through nine compounds from PubChem BioAssay (NCATS).
On the % scale 0 is the no-effect control and ±100 the full control effect; potency means the concentration at half of the fitted maximal effect.

`CC1=CC(=O)C2(OC3OC(C)C(O)C(OC(=O)/C=C/c4ccccc4)C3O)C=COC(OC3OC(CO)C(O)C(O)C3O)C12` (stereo not given): the max response in experiment [1] is -3.56%; in experiment [2] it was -0.0394%; in experiment [3], 2.65%; in experiment [4] it was 7.12%; in experiment [5], 3.5%.

With `Cc1cc(C(=O)N2CCCCc3ccccc32)ccc1CNC(=O)N1CCC[C@H]1C(=O)N(C)C`, the max response is -2.89% in experiment [1]; -0.739% in experiment [2]; -11% in experiment [3]; 4.93% in experiment [4]; 3.28% in experiment [5].

Consider `C=C[C@H]1[C@H](O[C@@H]2O[C@H](CO)[C@@H](O)[C@H](O)[C@H]2O)OC=C(C(=O)OC)[C@H]1CC(=O)O`, for which the max response was -13.3% in experiment [1]; 3.67% in experiment [2]; -3.58% in experiment [3]; -3% in experiment [4]; -8.69% in experiment [5].

Turning to `CC1(C)CC[C@]2(C(=O)O[C@@H]3O[C@H](CO[C@@H]4O[C@H](CO)[C@@H](O)[C@H](O)[C@H]4O[C@@H]4O[C@H](CO)[C@H](O)[C@H](O)[C@H]4O)[C@@H](O)[C@H](O[C@@H]4O[C@H](CO)[C@@H](O)[C@H](O)[C@H]4O)[C@H]3O)CC[C@]3(C)C(=CCC4[C@@]5(C)CC[C@H](O[C@@H]6OC[C@@H](O)[C@H](O)[C@H]6O)[C@@](C)(C(=O)O)C5CC[C@]43C)[C@@H]2C1` (stereo not given in full), the max response is -1.09% in experiment [1]; 2.33% in experiment [2]; -16.1% in experiment [3]; 4.92% in experiment [4]; 1% in experiment [5].

For `C=C1C(OC(=O)/C(C)=C\C)[C@@]23CCC4[C@@](C)(CCC[C@@]4(C)C(=O)O)C2CC[C@H]1C3OC(C)=O` (stereo not given in full), the max response in experiment [1] was -2.82%; in experiment [2] it was -4.19%; in experiment [3], 4.6%; in experiment [4] it was 5.82%; in experiment [5], 1.34%.

For `CN(C)C/C=C/C(=O)Nc1cccc(C(=O)Nc2cccc(Nc3ncc(Cl)c(-c4c[nH]c5ccccc45)n3)c2)c1`, the Potency was 259 nM (active) in experiment [1]; 580 nM (active) in experiment [2]; 4610 nM (active) in experiment [3]; 1030 nM (active) in experiment [4]; 4110 nM (active) in experiment [5].

Consider `CC1(C)CC[C@]2(C(=O)O[C@@H]3O[C@H](CO)[C@@H](O)[C@H](O)[C@H]3O)CC[C@]3(C)C(=CCC4[C@@]5(C)C[C@@H](O)[C@H](O)C(C)(C)C5[C@H](O)C[C@]43C)[C@@H]2[C@@H]1O` (stereo not given in full), for which the outcome in experiment [1] and in experiment [4] was inactive. For the same compound, the max response was 1.53% in experiment [2], 0.337% in experiment [3] and -3.1% in experiment [5].

For the compound `COc1ccccc1Oc1ccc(N(Cc2cccnc2)S(=O)(=O)CC(F)(F)F)cc1`, the max response in experiment [1] was -7.01%; in experiment [2], 4.88%; in experiment [3], 0.0707%; in experiment [4], -5.75%; in experiment [5], -1.58%.

As to `C=C1C[C@]23C[C@H]1[C@@H](O)C[C@H]2[C@@]12C=C[C@H](O)[C@@](C)(C(=O)O1)[C@H]2[C@@H]3C(=O)O`, the max response is 0.0204% in experiment [1]; -1.36% in experiment [2]; -32.5% in experiment [3]; -2.31% in experiment [4]; 0.227% in experiment [5].
